This is part of a sample that, as a whole, favours compounds with a hit. Of some 83,000 tested, about 20% had one in any assay.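 Treatment: one concentration, 48 hours, 96-well format. Scoring: percent growth, with anything below 10 considered active.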 Values without a mark were called inactive. Active and inactive are the calls of the source.
Key:
Assay in all cases: NCI-60 one-dose screen, 48 h (100 = growth as untreated, 0 = no growth, -100 = all killed)
Conditions in all cases: 10 µM unless noted
DU-145 prostate = tested on: DU-145 prostate
K-562 leukemia = tested on: K-562 leukemia
MALME-3M melanoma = tested on: MALME-3M melanoma
MDA-MB-231 breast = tested on: MDA-MB-231 breast
SF-268 CNS = tested on: SF-268 CNS
SF-295 CNS = tested on: SF-295 CNS
SF-539 CNS = tested on: SF-539 CNS
UACC-257 melanoma = tested on: UACC-257 melanoma
HCT-15 colon = tested on: HCT-15 colon
HT29 colon = tested on: HT29 colon
SNB-75 CNS = tested on: SNB-75 CNS
SNB-19 CNS = tested on: SNB-19 CNS
U251 CNS = tested on: U251 CNS
PC-3 prostate = tested on: PC-3 prostate
SK-MEL-5 melanoma = tested on: SK-MEL-5 melanoma
UACC-62 melanoma = tested on: UACC-62 melanoma
LOX IMVI melanoma = tested on: LOX IMVI melanoma
SK-MEL-28 melanoma = tested on: SK-MEL-28 melanoma

Row | Structure (SMILES) | growth (DU-145 prostate) | growth (K-562 leukemia) | growth (MALME-3M melanoma) | growth (MDA-MB-231 breast) | growth (SF-268 CNS) | growth (SF-295 CNS) | growth (SF-539 CNS) | growth (UACC-257 melanoma) | growth (HCT-15 colon) | growth (HT29 colon) | growth (SNB-75 CNS) | growth (SNB-19 CNS) | growth (U251 CNS) | growth (PC-3 prostate) | growth (SK-MEL-5 melanoma) | growth (UACC-62 melanoma) | growth (LOX IMVI melanoma) | growth (SK-MEL-28 melanoma)
1 | COc1ccc(/C=N/NC(=O)c2cn(C3CC3)c3c(OC)c(N4CC5CCCNC5C4)c(F)cc3c2=O)cc1 (centres undefined) | 93.6% | 7.92% (active) | 90.4% | 81.1% | 83.6% | 103% | 35.5% | 106% | 47.6% | 32.4% | 93.1% | 96.6% | 89.4% | 75.1% | 87.1% | 100% | 19.6% | 92.8%
2 | CC(=O)C1=C(C)NC(NN)=NC1c1cccc(Cl)c1 (centres undefined) | 114% | 100% | 104% | 96.6% | 103% | 104% | 98.6% | 113% | 102% | 111% | 95.9% | 103% | 95% | 96.9% | 106% | 93.9% | 111% | 106%
3 | O=C(NNc1nc2cc(F)ccc2n2c(CO)ccc12)c1cnccn1 | 22.7% | 8.85% (active) | 10.5% | 35.9% | 20.3% | 3.48% (active) | 3.67% (active) | -1.53% (active) | 22.9% | 22% | 42.9% | 21.8% | 16.5% | 23.6% | 6.38% (active) | -14.8% (active) | 1.5% (active) | 25.1%
4 | CCCCCc1ccc(S(=O)(=O)Nc2cc(-c3csc(NC(=O)CN4CCN(C)CC4)n3)ccc2OC)cc1 | 22.1% | -27.9% (active) | -84.6% (active) | -38.1% (active) | -24.5% (active) | -68.2% (active) | -80.8% (active) | -49.2% (active) | -58.9% (active) | -31.1% (active) | 91.2% | 6.64% (active) | -18.2% (active) | 23.2% | -93.5% (active) | -58.5% (active) | -94% (active) | -69.4% (active)
5 | NC(N)=Nc1ccc(Oc2ccc(Nc3ccc(Cl)c(C(F)(F)F)c3)cc2)cc1 | 39% | 7.03% (active) | 61.7% | 28.4% | 39% | 22.3% | 25.5% | 68.3% | 37% | 13.7% | 95.2% | 3% (active) | 3.48% (active) | 32.5% | 8.32% (active) | 38.2% | -96% (active) | 56.6%
6 | COc1cc2c(cc1OC)C(Sc1ccc(F)cc1)c1c(nc(N)c(C#N)c1N)O2 (centres undefined) | -93.3% (active) | 8.27% (active) | -75.1% (active) | -79% (active) | -38.3% (active) | -74.8% (active) | -90.6% (active) | -25% (active) | -70.7% (active) | 5.15% (active) | 52.9% | -82.5% (active) | -77.5% (active) | -84% (active) | -82.5% (active) | -74.2% (active) | -91.1% (active) | -71.9% (active)
7 | CCn1c2ccccc2c2cc(-n3nncc3-c3ccccc3)ccc21 | 13.3% | 10.3% | 56.3% | 27.2% | 35.2% | 15.7% | -17.7% (active) | 85.4% | 8.42% (active) | 2.01% (active) | 27.4% | 24.1% | 25.1% | 29.1% | -11.7% (active) | 35.5% | -29.5% (active) | 66.4%
8 | N#Cc1cnc2ccc(-c3cnc4[nH]ncc4c3)cc2c1N1CCc2cc(F)c(Cl)cc21 | 7.85% (active) | 16.6% | 0.688% (active) | 10.9% | 8.85% (active) | -18.8% (active) | -27.1% (active) | 36% | 3.32% (active) | 2.58% (active) | -9.27% (active) | 14.2% | 20.5% | 6.58% (active) | -37.2% (active) | -18.5% (active) | -9.51% (active) | 31.3%
9 | O=C1Nc2ccccc2/C1=C/c1ccc(COCC2CO2)n1-c1ccc(O)cc1 (centres undefined) | 111% | 107% | 62.9% | 94.9% | 98.7% | 109% | 96.8% | 102% | 107% | 110% | 95.1% | 97.7% | 99.4% | 101% | 101% | 96% | 79.6% | 106%
10 | CN1CCN(Cc2ccc(NC(=O)c3cncc(C#Cc4cnc5ccc(OCC6(C)COC6)nn45)c3)cc2C(F)(F)F)CC1 | -85.3% (active) | 4.99% (active) | -79.8% (active) | -74.1% (active) | -62.2% (active) | -97.1% (active) | -88.6% (active) | -70.6% (active) | -78.6% (active) | -37.5% (active) | -68.7% (active) | -86.1% (active) | -62% (active) | -69% (active) | -93.2% (active) | -90.5% (active) | -93.5% (active) | -89.2% (active)
11 | CC1=NC2=NC(=O)/C(=C3/N=C(C)C=C(c4ccccc4)N3N)NN2C(c2ccccc2)=C1 | 105% | 101% | 44.3% | 72.2% | 103% | 106% | 100% | 109% | 107% | 109% | 116% | 96.3% | 105% | 96.7% | 99.1% | 88.7% | 102% | 109%
12 | O=C(CNc1nc(-c2cccc([N+](=O)[O-])c2)cs1)Nc1cccc([N+](=O)[O-])c1 | -6.15% (active) | 8.33% (active) | -70.8% (active) | -28.8% (active) | -4.97% (active) | 0.245% (active) | -29.6% (active) | -13% (active) | 3.96% (active) | -34.9% (active) | 52.9% | -12.3% (active) | -14.8% (active) | -37.8% (active) | -84.5% (active) | -62.6% (active) | -74.3% (active) | -24.3% (active)
13 | ClC(Cl)c1nc(-c2ccco2)n2nc(-c3ccccc3)cc2n1 | -24.8% (active) | 50.6% | 107% | -11.1% (active) | 24.3% | -15.4% (active) | -7.97% (active) | 54% | 12.8% | 0.803% (active) | 88.5% | 8.35% (active) | -0.0523% (active) | 1.66% (active) | 98.1% | 40.7% | 98.2% | 12.4%
14 | COc1ccc(NC2=C(Cl)C(=O)c3nc(C)ccc3C2=O)cc1OC | 93% | 7.18% (active) | 94.5% | 73% | 84.7% | 104% | 103% | 91% | 82.3% | 110% | 111% | 94.6% | 106% | 70.6% | 86.6% | 71.8% | -3.09% (active) | 102%
15 | CC/C(=C/c1cc(OC)ccc1O)c1ccc2cc(OC)ccc2[o+]1 | 68.6% | 20.3% | 53.1% | 66.2% | 61.6% | 52.2% | 52.7% | 65.6% | 23.9% | 15.7% | 48.3% | 47.3% | 66.5% | 40% | 40.7% | 21.4% | – | 61.8%
16 | Cn1ccnc1C(=O)/C=C/c1ccc(CNC(=O)c2ccc(Cl)cc2)cc1 | 10.2% | 13.2% | 73.5% | 13.3% | 10.1% | 13.8% | -26.7% (active) | 67.9% | -14.5% (active) | -16.3% (active) | 56% | 11.1% | 7.03% (active) | 19.9% | 32.6% | 5.76% (active) | – | 45.2%
17 | COc1ccc(Cn2cc3c(c2-c2cc(OC)c(OC)c(OC)c2)CCc2c(CN4CCOCC4)noc2-3)cc1 | 20% | 12.6% | 43.3% | 31.8% | 47.7% | 13.3% | 3.49% (active) | 73.4% | 15.3% | 11.7% | 18% | 27.1% | 27.9% | 31.9% | 17.3% | 19.1% | 33.5% | 60.7%

— PubChem BioAssay (NCI)
